The results in this text go back to ChEMBL document CHEMBL3988442, “University of Dundee, Small-Polar-MMV Screening Library” (2021).

In experiment [1] the target is T1, Methionyl-tRNA synthetase, putative (Leishmania donovani (strain BPK282A1)) (UniProt E9BF75).
T1 sequence (whole entry): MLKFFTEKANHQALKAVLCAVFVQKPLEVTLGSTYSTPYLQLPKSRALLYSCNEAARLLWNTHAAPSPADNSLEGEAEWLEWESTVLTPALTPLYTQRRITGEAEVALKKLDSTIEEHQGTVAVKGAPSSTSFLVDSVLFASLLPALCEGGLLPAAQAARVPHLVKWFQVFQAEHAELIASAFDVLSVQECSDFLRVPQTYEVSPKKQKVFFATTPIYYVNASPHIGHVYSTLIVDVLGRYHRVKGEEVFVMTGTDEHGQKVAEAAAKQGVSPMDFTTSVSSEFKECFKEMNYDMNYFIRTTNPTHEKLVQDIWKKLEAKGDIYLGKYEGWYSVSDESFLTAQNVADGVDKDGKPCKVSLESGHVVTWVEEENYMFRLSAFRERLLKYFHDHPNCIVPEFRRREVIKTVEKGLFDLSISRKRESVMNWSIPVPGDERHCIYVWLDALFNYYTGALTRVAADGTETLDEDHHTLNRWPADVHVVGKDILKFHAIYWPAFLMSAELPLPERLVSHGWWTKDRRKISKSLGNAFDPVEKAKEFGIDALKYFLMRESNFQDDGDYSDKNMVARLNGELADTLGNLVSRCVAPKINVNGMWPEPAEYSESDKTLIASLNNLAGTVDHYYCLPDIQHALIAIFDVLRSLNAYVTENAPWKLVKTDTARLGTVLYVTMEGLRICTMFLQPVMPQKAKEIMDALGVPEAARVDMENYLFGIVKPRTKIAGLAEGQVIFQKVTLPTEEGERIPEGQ
Nature of the experiment: Leishmania donovani Methionine tRNA synthetase (LdMetRS):v7. Dose response assay. It is filed as functional. More on the design: conc 80 nM, time 150 minutes.

Experiment [2] concerns the target Protein translocase subunit SecA (Escherichia coli (strain K12)) (UniProt P10408). Kind of experiment: Assay to Identify E. coli SecA ATPase Inhibitors. In kind it is functional. Details: scale not given: direction of the effect not stated beside the values. As to conditions: 30 µM.
The target in experiment [3] is T2, Ubiquitin-activating enzyme e1, putative (Leishmania donovani (strain BPK282A1)) (UniProt E9BSI1).
T2 sequence (whole entry): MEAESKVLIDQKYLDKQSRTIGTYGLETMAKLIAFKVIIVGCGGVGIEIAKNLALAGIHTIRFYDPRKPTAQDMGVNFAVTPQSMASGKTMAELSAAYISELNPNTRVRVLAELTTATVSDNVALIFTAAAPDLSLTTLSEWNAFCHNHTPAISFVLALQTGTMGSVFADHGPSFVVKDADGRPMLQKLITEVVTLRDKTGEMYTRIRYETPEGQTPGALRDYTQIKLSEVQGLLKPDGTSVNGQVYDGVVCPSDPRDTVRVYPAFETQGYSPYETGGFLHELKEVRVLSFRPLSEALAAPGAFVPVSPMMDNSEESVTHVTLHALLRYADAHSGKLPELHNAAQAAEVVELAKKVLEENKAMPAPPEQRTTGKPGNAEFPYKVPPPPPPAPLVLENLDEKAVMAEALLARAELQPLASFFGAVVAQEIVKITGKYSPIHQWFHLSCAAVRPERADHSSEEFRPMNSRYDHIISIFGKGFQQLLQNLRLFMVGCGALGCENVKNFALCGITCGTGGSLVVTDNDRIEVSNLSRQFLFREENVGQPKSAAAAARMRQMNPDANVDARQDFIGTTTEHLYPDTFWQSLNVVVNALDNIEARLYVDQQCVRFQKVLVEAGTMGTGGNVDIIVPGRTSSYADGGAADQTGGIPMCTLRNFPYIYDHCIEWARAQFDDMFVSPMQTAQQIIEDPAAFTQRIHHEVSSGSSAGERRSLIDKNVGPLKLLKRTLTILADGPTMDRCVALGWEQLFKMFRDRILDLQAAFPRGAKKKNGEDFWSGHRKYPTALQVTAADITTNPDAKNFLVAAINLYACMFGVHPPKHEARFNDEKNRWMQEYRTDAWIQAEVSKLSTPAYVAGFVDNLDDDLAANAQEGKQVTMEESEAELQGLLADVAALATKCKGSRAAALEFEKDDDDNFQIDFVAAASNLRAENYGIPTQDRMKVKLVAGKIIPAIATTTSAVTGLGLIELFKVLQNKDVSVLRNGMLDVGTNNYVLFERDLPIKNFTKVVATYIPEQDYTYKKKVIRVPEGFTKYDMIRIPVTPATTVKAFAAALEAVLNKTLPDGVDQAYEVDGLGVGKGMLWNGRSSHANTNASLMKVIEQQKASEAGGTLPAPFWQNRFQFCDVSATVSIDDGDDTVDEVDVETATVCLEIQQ
Nature of the experiment: Leishmania donovani Ubiquitin Activating Enzyme (LdE1). It is filed as functional. Details: scale not given: direction of the effect not stated beside the values. The note with it: 30 µM.

Experiment [4] addresses Sialic acid-binding Ig-like lectin 9 (Homo sapiens) (UniProt Q9Y336). Kind of experiment: Hs-Siglec9 ALPHAscreen SOP 20170721. More on the design: scale not given: direction of the effect not stated beside the values. As to conditions: 10 µM. (In general: Alpha assays give light when donor and acceptor beads are brought close together.)
In another experiment the test system is Trypanosoma cruzi. Kind of experiment: Trypanosoma cruzi phosphomannomutase and mannose-1-phosphate guanylyltransferase assay. In kind it is functional. More on the design: scale not given: direction of the effect not stated beside the values. As to conditions: 10 µM.
Experiment [5] addresses T3, Arginase-2, mitochondrial (Homo sapiens) (UniProt P78540).
T3 sequence (whole entry): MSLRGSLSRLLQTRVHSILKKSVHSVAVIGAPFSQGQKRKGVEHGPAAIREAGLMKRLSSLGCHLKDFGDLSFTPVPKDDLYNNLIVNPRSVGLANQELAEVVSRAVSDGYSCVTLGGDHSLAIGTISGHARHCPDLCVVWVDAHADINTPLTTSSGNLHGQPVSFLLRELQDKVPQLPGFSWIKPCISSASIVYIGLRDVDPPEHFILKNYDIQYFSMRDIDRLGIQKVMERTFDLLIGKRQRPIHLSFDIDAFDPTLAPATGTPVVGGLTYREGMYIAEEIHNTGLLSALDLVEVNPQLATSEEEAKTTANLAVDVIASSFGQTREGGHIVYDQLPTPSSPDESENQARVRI
Kind of experiment: in vitro enzyme assay to detect the production of urea directly proportional to the activity of Arginase II. In kind it is functional. More on the design: scale not given: in the data most compounds retested in dose-response had high values. The note with it: 33.3 µM.

Experiment [6] addresses T4, Proteasome subunit beta (Trypanosoma cruzi) (UniProt O96673).
T4 sequence (whole entry): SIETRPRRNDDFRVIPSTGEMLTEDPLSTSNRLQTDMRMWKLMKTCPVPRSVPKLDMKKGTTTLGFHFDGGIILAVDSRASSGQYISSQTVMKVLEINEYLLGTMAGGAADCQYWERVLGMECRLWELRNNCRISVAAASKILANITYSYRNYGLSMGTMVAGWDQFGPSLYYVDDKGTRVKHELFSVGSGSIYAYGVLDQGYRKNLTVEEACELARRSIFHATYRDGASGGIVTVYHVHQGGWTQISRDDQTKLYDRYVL
Nature of the experiment: Trypanosoma cruzi proteasome chymotrypsin-like activity (TcProtChymo) assay. Details: scale not given: in the data most compounds retested in dose-response had high values. As to conditions: 9.37 µM. In kind it is functional.

The species entered for another experiment is Homo sapiens. Nature of the experiment: To identify inhibition of the IFN signalling (Jak-Stat) pathway via expression of an eGFP reporter gene under the control of an IFN-stimulated response element (ISRE) containing MxA promoter. It is filed as functional. More on the design: scale not given: direction of the effect not stated beside the values. The note with it: 30 µM.

Experiment [7] has as its target T5, Tyrosyl-tRNA synthetase, putative (Trypanosoma cruzi (strain CL Brener)) (UniProt Q4DSP6).
T5 sequence (whole entry): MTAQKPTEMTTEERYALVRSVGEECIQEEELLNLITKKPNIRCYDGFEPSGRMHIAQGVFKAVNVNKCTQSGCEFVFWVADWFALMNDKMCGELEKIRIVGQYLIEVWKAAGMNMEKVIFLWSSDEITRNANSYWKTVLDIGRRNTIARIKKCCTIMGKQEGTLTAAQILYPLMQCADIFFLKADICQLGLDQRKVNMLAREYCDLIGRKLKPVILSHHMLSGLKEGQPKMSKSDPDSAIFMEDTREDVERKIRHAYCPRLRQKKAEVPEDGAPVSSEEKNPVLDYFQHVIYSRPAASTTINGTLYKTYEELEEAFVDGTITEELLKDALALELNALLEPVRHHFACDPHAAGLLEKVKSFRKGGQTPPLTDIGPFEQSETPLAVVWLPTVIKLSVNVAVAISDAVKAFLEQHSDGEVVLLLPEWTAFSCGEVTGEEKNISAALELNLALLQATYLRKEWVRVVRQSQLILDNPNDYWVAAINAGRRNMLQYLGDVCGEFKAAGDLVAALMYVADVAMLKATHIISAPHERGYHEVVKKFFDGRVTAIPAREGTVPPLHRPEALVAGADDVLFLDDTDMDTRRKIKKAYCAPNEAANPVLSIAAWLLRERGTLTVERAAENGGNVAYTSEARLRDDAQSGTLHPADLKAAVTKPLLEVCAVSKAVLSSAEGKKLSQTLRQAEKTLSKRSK
Nature of the experiment: Trypanosoma cruzi tyrosyl tRNA synthetase (TcYRS) _High Tyrosine SOP. Details: scale not given: in the data most compounds retested in dose-response had high values. It is filed as functional. The note with it: 30 µM.

For experiment [8], the target named is T5, Tyrosyl-tRNA synthetase, putative (Trypanosoma cruzi (strain CL Brener)). Nature of the experiment: Trypanosoma cruzi tyrosyl tRNA synthetase (TcYRS) SOP. It is filed as functional. More on the design: scale not given: direction of the effect not stated beside the values. As to conditions: 30 µM.
Experiment [9] has as its target Chromo domain-containing protein 1 (Saccharomyces cerevisiae (strain ATCC 204508 / S288c) (Baker's yeast)) (UniProt P32657). Kind of experiment: ScCHD-1 Enzyme Inhibition Assay. In kind it is functional. Details: scale not given: in the data most compounds retested in dose-response had high values. As to conditions: 30 µM.

For part of these data: Results with a measured potency or affinity are listed apart. Some results are limits rather than exact numbers.

Sequence of Sialic acid-binding Ig-like lectin 9 (Homo sapiens) (Q9Y336 whole entry): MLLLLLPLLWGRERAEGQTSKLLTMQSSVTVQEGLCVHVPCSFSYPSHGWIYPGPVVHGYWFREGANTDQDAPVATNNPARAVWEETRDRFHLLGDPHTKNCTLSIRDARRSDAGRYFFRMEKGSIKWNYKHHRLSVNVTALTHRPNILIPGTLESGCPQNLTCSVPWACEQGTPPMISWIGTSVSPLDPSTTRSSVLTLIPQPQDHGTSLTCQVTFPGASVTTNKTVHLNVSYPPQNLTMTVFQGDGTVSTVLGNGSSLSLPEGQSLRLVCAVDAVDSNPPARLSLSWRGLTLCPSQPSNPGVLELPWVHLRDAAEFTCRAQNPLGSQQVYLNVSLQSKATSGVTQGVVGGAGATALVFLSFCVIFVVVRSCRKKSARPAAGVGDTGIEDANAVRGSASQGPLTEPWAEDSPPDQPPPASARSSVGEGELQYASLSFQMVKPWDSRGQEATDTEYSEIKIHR
Sequence of Chromo domain-containing protein 1 (Saccharomyces cerevisiae (strain ATCC 204508 / S288c) (Baker's yeast)) (P32657 whole entry, the tested form may be a part): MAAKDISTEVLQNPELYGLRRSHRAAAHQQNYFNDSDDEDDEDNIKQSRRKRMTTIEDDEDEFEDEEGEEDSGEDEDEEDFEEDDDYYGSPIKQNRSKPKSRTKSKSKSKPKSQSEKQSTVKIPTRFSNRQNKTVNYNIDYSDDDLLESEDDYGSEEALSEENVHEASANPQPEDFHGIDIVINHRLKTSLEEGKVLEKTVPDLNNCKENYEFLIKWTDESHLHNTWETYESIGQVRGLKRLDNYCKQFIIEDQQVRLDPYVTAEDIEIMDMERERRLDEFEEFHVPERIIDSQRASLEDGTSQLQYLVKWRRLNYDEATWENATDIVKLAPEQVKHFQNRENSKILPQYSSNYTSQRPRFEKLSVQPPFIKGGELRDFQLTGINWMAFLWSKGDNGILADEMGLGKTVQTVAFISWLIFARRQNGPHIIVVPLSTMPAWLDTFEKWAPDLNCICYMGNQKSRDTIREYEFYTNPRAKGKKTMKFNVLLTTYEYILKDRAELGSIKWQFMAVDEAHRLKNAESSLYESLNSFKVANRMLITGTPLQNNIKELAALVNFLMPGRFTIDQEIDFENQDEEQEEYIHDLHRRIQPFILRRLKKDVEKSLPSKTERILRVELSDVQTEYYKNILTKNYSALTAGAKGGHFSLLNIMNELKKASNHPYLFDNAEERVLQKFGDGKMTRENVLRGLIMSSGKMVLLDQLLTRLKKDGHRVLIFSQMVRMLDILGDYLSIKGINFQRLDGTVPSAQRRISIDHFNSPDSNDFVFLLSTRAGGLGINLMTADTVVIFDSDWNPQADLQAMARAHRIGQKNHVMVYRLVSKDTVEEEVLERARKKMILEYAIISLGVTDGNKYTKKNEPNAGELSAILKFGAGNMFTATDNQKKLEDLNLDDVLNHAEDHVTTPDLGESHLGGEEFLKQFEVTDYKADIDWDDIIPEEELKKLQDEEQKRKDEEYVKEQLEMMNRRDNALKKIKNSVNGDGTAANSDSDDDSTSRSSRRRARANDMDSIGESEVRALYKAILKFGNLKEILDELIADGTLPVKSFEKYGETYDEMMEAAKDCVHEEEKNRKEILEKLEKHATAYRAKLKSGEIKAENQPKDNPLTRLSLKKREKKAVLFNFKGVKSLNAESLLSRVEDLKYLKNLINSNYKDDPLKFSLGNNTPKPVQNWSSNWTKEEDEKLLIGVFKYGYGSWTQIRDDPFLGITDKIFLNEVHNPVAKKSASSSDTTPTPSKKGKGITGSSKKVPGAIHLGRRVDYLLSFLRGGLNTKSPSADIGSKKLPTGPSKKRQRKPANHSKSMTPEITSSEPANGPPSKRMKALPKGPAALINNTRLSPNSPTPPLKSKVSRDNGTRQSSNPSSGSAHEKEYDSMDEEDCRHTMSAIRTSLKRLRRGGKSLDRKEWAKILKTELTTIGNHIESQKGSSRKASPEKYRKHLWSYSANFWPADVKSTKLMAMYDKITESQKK
Sequence of Protein translocase subunit SecA (Escherichia coli (strain K12)) (P10408 whole entry): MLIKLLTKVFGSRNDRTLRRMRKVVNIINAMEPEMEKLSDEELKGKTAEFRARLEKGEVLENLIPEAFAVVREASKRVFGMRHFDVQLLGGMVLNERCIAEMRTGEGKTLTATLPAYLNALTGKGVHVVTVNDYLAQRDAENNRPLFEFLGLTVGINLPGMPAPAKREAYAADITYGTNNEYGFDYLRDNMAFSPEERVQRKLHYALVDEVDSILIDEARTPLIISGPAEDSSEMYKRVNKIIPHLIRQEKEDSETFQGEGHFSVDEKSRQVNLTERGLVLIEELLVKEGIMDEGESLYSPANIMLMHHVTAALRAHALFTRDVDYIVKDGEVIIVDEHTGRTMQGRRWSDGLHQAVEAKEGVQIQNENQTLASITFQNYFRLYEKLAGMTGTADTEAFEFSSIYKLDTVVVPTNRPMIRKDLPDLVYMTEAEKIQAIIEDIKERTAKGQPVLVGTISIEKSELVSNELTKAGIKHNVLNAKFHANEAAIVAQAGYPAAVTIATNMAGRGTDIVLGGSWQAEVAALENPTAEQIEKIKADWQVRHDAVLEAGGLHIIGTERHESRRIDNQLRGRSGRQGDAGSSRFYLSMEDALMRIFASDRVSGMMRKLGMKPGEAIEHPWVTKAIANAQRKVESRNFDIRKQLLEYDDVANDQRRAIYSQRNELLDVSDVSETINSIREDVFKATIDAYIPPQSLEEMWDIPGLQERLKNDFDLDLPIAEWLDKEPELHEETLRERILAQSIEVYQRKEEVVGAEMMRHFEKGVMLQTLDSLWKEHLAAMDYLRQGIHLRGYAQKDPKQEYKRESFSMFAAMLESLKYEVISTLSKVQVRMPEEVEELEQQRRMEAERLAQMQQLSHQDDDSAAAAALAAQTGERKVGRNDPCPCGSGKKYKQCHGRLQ

For the compound `O=C(NC1CC1)c1ccc2ccc(N3CCN(CC4CC4)CC3)n2c1`, the PXC50 in [1] (BOTTOM 0.467703885, HILLSLOPE 1.411799655, MAX_EFFECT 58.90736342, TOP 70.88537837) is 4.49; in experiment [1] (BOTTOM 3.025092892, HILLSLOPE 1.100251625, MAX_EFFECT 63.9084507, TOP 101.8817942), 4.18; in experiment [1] (BOTTOM 3.903834548, HILLSLOPE 2.10176548, MAX_EFFECT 63.76811594, TOP 66.05792102), 4.72; in experiment [1] (BOTTOM -3.956247574, HILLSLOPE 1.036561065, MAX_EFFECT 73.83512545, TOP 100.0) it was 4.45; in experiment [1] (BOTTOM -4.174046537, HILLSLOPE 0.97706716, MAX_EFFECT 63.03630363, TOP 100.0), 4.22. Also, the Percent Effect in experiment [2] was 0.138%; in experiment [3], 9.09%; in [4] it was 0.503%; in the experiment with Trypanosoma cruzi, 7.69%; in [5], -1.37%; in experiment [6], 9.19%. Moreover, the Percent Effect in the experiment listed under Homo sapiens is -15.1%; in experiment [7], 45.4%; in experiment [8], 22.5%; in [9], -3.97%.

`Oc1ccc(N(CCc2ccccc2)CCn2cncn2)cc1`: the PXC50 is 4.3 in [1] (BOTTOM 3.490457709, HILLSLOPE 3.448426001, MAX_EFFECT 80.53691275, TOP 87.69859371); 4.05 in experiment [1] (BOTTOM 4.951266088, HILLSLOPE 3.910237354, MAX_EFFECT 63.19444444, TOP 100.0); less than 4 in experiment [1] (MAX_EFFECT 6.53907496); less than 4 in experiment [1] (MAX_EFFECT 12.85988484); less than 4 in [1] (MAX_EFFECT 66.72443674).

As for `CCN(CCN(C)C)c1nc(CCN)nc2sc(C)c(C)c12`, the PXC50 in experiment [1] (BOTTOM 1.153434253, HILLSLOPE 1.801290913, MAX_EFFECT 65.59139785, TOP 100.0) came to 4.17; in [1] (BOTTOM 3.323089956, HILLSLOPE 2.865245269, MAX_EFFECT 53.13531353, TOP 100.0) it was 4.01; in [1] (BOTTOM 7.056148009, HILLSLOPE 0.845689164, MAX_EFFECT 65.90909091, TOP 100.0), 4.25; in experiment [1] (BOTTOM 9.733141468, HILLSLOPE 1.108067768, MAX_EFFECT 69.89795918, TOP 94.34728341), 4.35; in [1] (BOTTOM -2.908093481, HILLSLOPE 0.556623138, MAX_EFFECT 55.79710145, TOP 100.0) it was 4.03.

On to `CC(C)Cc1ncc(CNc2cnccc2CO)s1`, for which the PXC50 in [1] (MAX_EFFECT 2.711323764), in experiment [1] (MAX_EFFECT 4.081632653), in experiment [1] (MAX_EFFECT 4.798464491), in experiment [1] (MAX_EFFECT 7.246376812) and in [1] (MAX_EFFECT 9.632224168) was less than 4 in each case.
